In PubChem BioAssay (NCI):
The panel holds about 83,000 compounds, 20% with a hit somewhere; the sample as a whole holds those more often.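 Negative percent growth values reflect cell death: -40 means 40% of the cells present at the start died, and -100 means all died.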 Calls of active or inactive are those of the source. The calls were made as follows: active = growth percent below 10; inactive = the rest.

Experiments:
Assay in all cases: NCI-60 one-dose screen, 48 h (100 = growth as untreated, 0 = no growth, -100 = all killed)
Details in all cases: 10 µM unless noted
[1] = system: NCI-H23 lung
[2] = system: NCI-H226 lung
[3] = system: NCI-H322M lung
[4] = system: HOP-62 NSCLC
[5] = system: NCI-H460 lung
[6] = system: HOP-92 NSCLC
[7] = system: NCI-H522 lung
[8] = system: A549/ATCC NSCLC
[9] = system: 786-0 renal
[10] = system: COLO 205 colon
[11] = system: DU-145 prostate
[12] = system: K-562 leukemia
[13] = system: MALME-3M melanoma
[14] = system: MDA-MB-231 breast
[15] = system: RXF 393 renal
[16] = system: SF-268 CNS
[17] = system: SF-295 CNS
[18] = system: SF-539 CNS
[19] = system: UACC-257 melanoma
[20] = system: M14 melanoma

Measured: growth

Fc1ccc2[nH]cc(SSc3c[nH]c4ccc(F)cc34)c2c1
inactive: [1] 45.9% | [2] 52% | [3] 89.7% | [4] 31.7% | [5] 30.5% | [8] 19.3% | [9] 60.8% | [10] 40.9% | [11] 90.4% | [12] 23.2% | [13] 83.6% | [14] 42.7% | [15] 14.4% | [16] 17.7% | [18] 36.8% | [19] 78.7% | [20] 53.2%
active: [6] -27.9% | [7] 0.948% | [17] -17.2%

O=C(O)COc1ccc(Cl)cc1C1CCCCC1
inactive: [1] 102% | [2] 92.8% | [3] 101% | [4] 106% | [5] 96.3% | [6] 111% | [7] 99% | [8] 93.2% | [9] 106% | [10] 119% | [11] 110% | [12] 91.8% | [13] 104% | [14] 98.5% | [15] 102% | [16] 102% | [17] 109% | [18] 107% | [19] 114% | [20] 102%

COc1ccc(NC2=C(Sc3nc(C)cc(C)n3)C(=O)N(Cc3ccccc3)C2=O)cc1Cl
inactive: [1] 84.5% [30 µM] | [2] 79.9% [30 µM] | [3] 111% [30 µM] | [4] 96.3% [30 µM] | [5] 60.7% [30 µM] | [6] 26.9% [30 µM] | [7] 85.7% [30 µM] | [8] 74.3% [30 µM] | [9] 80.4% [30 µM] | [10] 110% [30 µM] | [11] 113% [30 µM] | [12] 69.7% [30 µM] | [13] 95.4% [30 µM] | [14] 85.4% [30 µM] | [15] 50.8% [30 µM] | [16] 57.8% [30 µM] | [17] 39.6% [30 µM] | [18] 101% [30 µM] | [19] 43.9% [30 µM] | [20] 95.9% [30 µM]

COc1cc(-c2nc3ccccc3[nH]2)ccc1OCc1nnc(-c2ccc(CC(C)C)cc2)o1
inactive: [1] 91.1% | [2] 87.7% | [3] 93.8% | [4] 93.4% | [5] 98.8% | [6] 79.7% | [7] 93.5% | [8] 84.2% | [9] 93.7% | [10] 101% | [11] 94% | [12] 76% | [13] 89.9% | [14] 93.4% | [15] 71.2% | [16] 99.9% | [17] 99.3% | [18] 105% | [19] 104% | [20] 98.3%
